Assay [1] can be described thus: A CellTox Green Cytotoxicity Assay to monitor cytotoxicity in HEK293 cells - 40 hour (AID 1224871). Also: nearly all actives have a fitted effect of over 45% in size. Also: potency is read from the fitted curve at half-maximal effect. Put shortly:
(§1)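 Each value comes from one timepoint of a single continuous run in which HEK293 cells with CellTox Green were exposed to compound for up to 40 h at 37 C, dye fluorescence rising with cell death.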

The nature of assay [2]: qHTS RealTime-Glo MT Cell Viability Assay in HEK293 cells - 16 hour (AID 1224872). Also: nearly all actives have a fitted effect of over 50% in size. Also: potency is read from the fitted curve at half-maximal effect. As to activity change, negative = cytotoxicity: top concentration of the series differs between compounds. Put shortly:
(§2)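 Reads taken at 0, 8, 16, 24, 32 and 40 h from the same wells. HEK293 cells (600/well) carried RealTime-Glo reagents from seeding, with compound added after a 5 h settle at 37 C.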
A general note: Quantitative high-throughput screening tests each substance at several concentrations.

Assay [3] can be described thus: qHTS RealTime-Glo MT Cell Viability Assay in HEK293 cells - 40 hour (AID 1224874). Also: nearly all actives have a fitted effect of over 50% in size. Also: potency is read from the fitted curve at half-maximal effect. As to conditions: RealTime-Glo luminescence; max response: stronger effect = lower value. An outline of the steps:
(§3)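 qHTS format; HEK293 cells with NanoLuc/prosubstrate reagent, 37 C/5% CO2 for 5 h pre-dosing; compounds 23 nL in DMSO; luminescence at each time point reflects viable cells.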

A short description of assay [4]: A CellTox Green Cytotoxicity Assay to monitor cytotoxicity in HEK293 cells - 24 hour (AID 1224875). Also: nearly all actives have a fitted effect of over 45% in size. Also: potency is read from the fitted curve at half-maximal effect. As to activity change: series mostly up to about 77 µM. An outline of the steps: as §1
The nature of assay [5]: A CellTox Green Cytotoxicity Assay to monitor cytotoxicity in HepG2 cells - 16 hour (AID 1224876). Also: nearly all actives have a fitted effect of over 45% in size. Also: potency is read from the fitted curve at half-maximal effect. Put shortly:
(§4)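 Continuous culture of HepG2 cells with a membrane-impermeant DNA dye; rising fluorescence marks dead cells. Compound exposure lasted up to 40 h at 37 C, with reads every 8 h from 0 h.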

Assay [6] can be described thus: qHTS RealTime-Glo MT Cell Viability Assay in HepG2 cells - 32 hour (AID 1224877). Also: nearly all actives have a fitted effect of over 55% in size. Also: potency is read from the fitted curve at half-maximal effect. An outline of the steps: (§5)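 HepG2 suspension premixed with RealTime-Glo reagents is plated at 600 cells per well and left 5 h at 37 C/5% CO2. Compounds in DMSO then go in, and bioluminescence reflecting viable cell number is recorded over 40 h.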
The nature of assay [7]: A CellTox Green Cytotoxicity Assay to monitor cytotoxicity in HepG2 cells - 24 hour (AID 1224878). Also: nearly all actives have a fitted effect of over 45% in size. Also: potency is read from the fitted curve at half-maximal effect. Put shortly:
as §4

The nature of assay [8]: A CellTox Green Cytotoxicity Assay to monitor cytotoxicity in HepG2 cells - 40 hour (AID 1224879). Also: nearly all actives have a fitted effect of over 40% in size. Also: potency is read from the fitted curve at half-maximal effect. An outline of the steps: as §4
A short description of assay [9]: qHTS RealTime-Glo MT Cell Viability Assay in HEK293 cells - 0 hour (AID 1224880). Put shortly: as §3
Assay [10] in a line: A CellTox Green Cytotoxicity Assay to monitor cytotoxicity in HEK293 cells - 32 hour (AID 1224881). Also: nearly all actives have a fitted effect of over 40% in size. Also: potency is read from the fitted curve at half-maximal effect. An outline of the steps: as §1
A short description of assay [11]: A CellTox Green Cytotoxicity Assay to monitor cytotoxicity in HepG2 cells - 0 hour (AID 1224882). Also: nearly all actives have a fitted effect of over 35% in size. Also: potency is read from the fitted curve at half-maximal effect. An outline of the steps: as §4
A short description of assay [12]: A CellTox Green Cytotoxicity Assay to monitor cytotoxicity in HepG2 cells - 32 hour (AID 1224883). Also: nearly all actives have a fitted effect of over 50% in size. Also: potency is read from the fitted curve at half-maximal effect. Put shortly: as §4
Assay [13] can be described thus: A CellTox Green Cytotoxicity Assay to monitor cytotoxicity in HEK293 cells - 8 hour (AID 1224884). Also: nearly all actives have a fitted effect of over 35% in size. Also: potency is read from the fitted curve at half-maximal effect. Put shortly: as §1
The nature of assay [14]: qHTS RealTime-Glo MT Cell Viability Assay in HepG2 cells - 16 hour (AID 1224885). Also: nearly all actives have a fitted effect of over 50% in size. Also: potency is read from the fitted curve at half-maximal effect. An outline of the steps:
as §5

Assay [15] in a line: qHTS RealTime-Glo MT Cell Viability Assay in HEK293 cells - 24 hour (AID 1224886). Also: nearly all actives have a fitted effect of over 50% in size. Also: potency is read from the fitted curve at half-maximal effect. As to activity change, negative = cytotoxicity: top concentration of the series differs between compounds. Put shortly: as §2
A short description of assay [16]: qHTS RealTime-Glo MT Cell Viability Assay in HEK293 cells - 8 hour (AID 1224887). Also: nearly all actives have a fitted effect of over 50% in size. Also: potency is read from the fitted curve at half-maximal effect. As to activity change, negative = cytotoxicity: top concentration of the series differs between compounds. Put shortly:
as §3

The nature of assay [17]: A CellTox Green Cytotoxicity Assay to monitor cytotoxicity in HepG2 cells - 8 hour (AID 1224890). Also: nearly all actives have a fitted effect of over 45% in size. Also: potency is read from the fitted curve at half-maximal effect. An outline of the steps: as §4
Assay [18] can be described thus: A CellTox Green Cytotoxicity Assay to monitor cytotoxicity in HEK293 cells - 16 hour (AID 1224888). Also: nearly all actives have a fitted effect of over 35% in size. Also: potency is read from the fitted curve at half-maximal effect. An outline of the steps: as §1
The nature of assay [19]: qHTS RealTime-Glo MT Cell Viability Assay in HepG2 cells - 0 hour (AID 1224889). Also: nearly all actives have a fitted effect of over 50% in size. An outline of the steps: as §5
A short description of assay [20]: qHTS RealTime-Glo MT Cell Viability Assay in HepG2 cells - 8 hour (AID 1224873). Also: nearly all actives have a fitted effect of over 55% in size. An outline of the steps:
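HepG2 cells mixed with RealTime-Glo MT reagents (NanoLuc plus cell-permeant prosubstrate) were seeded at 600 cells/well, incubated 5 h at 37 C/5% CO2, then pinned with compounds in DMSO; nonlytic luminescence tracked viability during 40 h treatment.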

SMILES strings stand for the structures. A number with no mark means an inactive call. Inconclusive results are not listed. Activity calls are given as the source filed them. Calls follow the shape of the dose curve; as a rule, active = well fitted curve in the direction sought with a large enough effect in the repeat runs; inconclusive = weak or mixed curves; inactive = no such curve, though single readings can be large; an effect the other way counts as inactive or inconclusive.
% is scaled to controls: 0 for no effect and ±100 for the full control effect.

Regarding `c1ccc(CSCc2ccccc2)cc1`, the Potency result in [1], in assay [2], in assay [4], in [5], in [6] and in assay [7] was “inactive” throughout. Besides, the Potency entry in [8], in assay [9], in assay [10], in assay [11], in [12] and in [13] was “inactive” in each case. Moreover, the Potency result in [14], in [15], in [16] and in assay [17] was “inactive” each time. Further, the max response in [3] was -5.29%.

Turning to `CC/C(=C(\c1ccc(O)cc1)c1ccc(OCCN(C)C)cc1)c1ccccc1`, the Potency in assay [1] is 43.8 µM (active); in assay [2] it was 24.6 µM (active); in assay [3] it was 17.4 µM (active); in assay [4] it was 49.1 µM (active); in [6], 61.8 µM (active); in [7] it was 55.1 µM (active). The Potency in assay [8] is 55.1 µM (active); in assay [10], 43.8 µM (active); in assay [12], 49.1 µM (active); in assay [14], 61.8 µM (active); in [15] it was 21.9 µM (active); in [16], 27.6 µM (active). Besides, the Potency entry in [9] and in assay [11] was “inactive” throughout.

Consider `CSc1cnc(C)cn1`, for which the Potency in [1] is 89.4 µM (active); in [4] it was 89.4 µM (active); in assay [5], 89.4 µM (active); in [7] it was 63.3 µM (active); in assay [8], 63.3 µM (active); in assay [10] it was 89.4 µM (active). Besides, the Potency in assay [11] is 56.4 µM (active); in assay [12], 63.3 µM (active); in assay [13], 63.3 µM (active); in [18], 89.4 µM (active); in assay [17], 56.4 µM (active). Further, the Potency entry in [2], in [6], in [9], in assay [14], in [15] and in assay [16] was “inactive” each time. Further, in assay [3], the max response was 7.94%.

Turning to `CC(C)(C)C(=O)OCOC(=O)C1N2C(=O)CC2S(=O)(=O)C1(C)C` (stereo unspecified), the Potency entry in assay [1], in assay [2], in assay [4], in assay [6], in assay [8] and in assay [9] was “inactive” throughout. For the same compound, the Potency entry in [10], in assay [11], in assay [12], in assay [13], in assay [14] and in [15] was “inactive” in each case. Also, the Potency entry in [16], in assay [18] and in [19] was “inactive” in each case. The max response in [3] is 5.75%.

For `CCOC(=O)O[C@H](C)OC(=O)c1ccc2c(c1)cc(C(=O)NC1CCN(C(C)C)CC1)n2Cc1cc(-c2ccc(Cl)s2)on1`, the Potency in assay [1] is 18.2 µM (active); in assay [2], 10.2 µM (active); in assay [3] it was 11.5 µM (active); in [4], 20.4 µM (active); in assay [5], 11.5 µM (active); in [6], 10.2 µM (active). Also, the Potency is 11.5 µM (active) in assay [7]; 10.2 µM (active) in assay [8]; 18.2 µM (active) in [10]; 11.5 µM (active) in assay [12]; 51.3 µM (active) in assay [13]; 12.9 µM (active) in [14]. Further, the Potency in [15] is 11.5 µM (active); in assay [16], 11.5 µM (active); in assay [18], 45.8 µM (active); in assay [17], 18.2 µM (active). Further, the Potency result in assay [9], in assay [11] and in assay [19] was “inactive” throughout.

Take `Nc1cc(C(F)(F)F)ccc1S`: the Potency entry in [1], in assay [2], in assay [4], in [5], in [6] and in assay [7] was “inactive” throughout. The Potency entry in [8], in assay [9], in assay [10], in assay [11], in assay [12] and in [13] was “inactive” in each case. The Potency result in assay [14], in assay [15], in [16], in assay [18], in assay [19] and in assay [17] was “inactive” each time. Also, the max response in assay [3] was 3.21%.

For the compound `CCCCCCCCCCCCCCCS(=O)(=O)Oc1ccccc1`, the Potency entry in assay [1], in assay [20], in assay [4], in [5], in [6] and in assay [7] was “inactive” each time. Also, the Potency entry in [8], in [9], in assay [10], in assay [12], in assay [14] and in assay [18] was “inactive” each time. The Potency result in assay [19] and in assay [17] was “inactive” throughout. In addition, the max response in assay [3] was -18%.

With `CCCCCCCCCOC(=O)c1ccc(O)cc1`, the Potency in [1] was 38.3 µM (active); in assay [2], 43 µM (active); in assay [4], 38.3 µM (active); in assay [7], 48.3 µM (active); in assay [8], 48.3 µM (active); in assay [12] it was 48.3 µM (active). For the same compound, the Potency in [15], in [16] and in assay [18] was 38.3 µM (active) throughout. The Potency entry in assay [6], in assay [9], in assay [11], in assay [19] and in [17] was “inactive” in each case.

As for `CCN1/C(=C/C=C/c2sc3ccccc3[n+]2CC)Sc2ccccc21`, the Potency is 9.28 µM (active) in assay [1]; 1.04 µM (active) in [2]; 1.85 µM (active) in assay [7]; 1.17 µM (active) in [8]; 10.4 µM (active) in assay [10]; 1.17 µM (active) in [12]. The Potency in assay [15] is 1.17 µM (active). Further, the values for the cytotoxicity increase in [5], in assay [13] and in assay [17] were -2.11% [at 15.8 µM], -9.76% [at 15.8 µM] and -7.07% [at 15.8 µM], respectively. Further, the activity change, negative = cytotoxicity in assay [9] was -8.36% [at 15.8 µM]; in assay [16], -21.6% [at 15.8 µM]; in assay [19], -13.2% [at 15.8 µM]. For the same compound, in [11], the cytotoxicity is -4.71% [at 15.8 µM]. Further, the activity change in assay [18] is -3.87% [at 15.8 µM, stronger effect = higher value].

Take `Cc1cc2c(cc1C(F)(F)F)N(C(=O)Nc1ccc(Oc3cccnc3C)nc1)CC2`: the Potency entry in assay [1], in assay [20], in [4], in assay [5], in assay [9] and in assay [10] was “inactive” each time. The Potency result in [11], in assay [13], in assay [14], in assay [16], in [18] and in [19] was “inactive” each time. Besides, in assay [17], the Potency entry is “inactive”. For the same compound, in [3], the Potency was 5.58 µM (active).

The values are drawn from PubChem BioAssay (Tox21).
